In the supplement of paper PMC10849652:
About 7,900 targets were measured; listed, in parts, are those with a hit and a random draw of the rest. About 0.6% of all pairs of compound and target were hits.

Compound: CC(C)(C)Cn1c(N)nc2ccc(-c3[nH]c(C(C)(C)C)nc3-c3ccc(F)cc3)nc21 [ralimetinib]
Assay: log2 fold change, soluble protein after heating vs DMSO (PISA); higher = thermal stabilisation; K562 cells, 10 uM, 30 min; active = over 0.2 and 3.5 SD of the protein, either way, in both replicates (recomputed)
In short: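 Values are thermal stability changes relative to control samples and are taken from duplicates. They are stated as log2 fold changes. Before quantification by TMTpro 16plex LC-MS/MS with equalised channel sums, K562 cells at 2×10^6 cells/mL were treated with 10 μM compound for 30 min, heated in aliquots for 3 min across 48°C-58°C, pooled, extracted in PBS with 0.5% NP-40 at 4°C, and centrifuged at 21,000xg for 90 min to give the soluble supernatant.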

Sequence of UniProt Q92890 (Q92890 whole entry, looked up): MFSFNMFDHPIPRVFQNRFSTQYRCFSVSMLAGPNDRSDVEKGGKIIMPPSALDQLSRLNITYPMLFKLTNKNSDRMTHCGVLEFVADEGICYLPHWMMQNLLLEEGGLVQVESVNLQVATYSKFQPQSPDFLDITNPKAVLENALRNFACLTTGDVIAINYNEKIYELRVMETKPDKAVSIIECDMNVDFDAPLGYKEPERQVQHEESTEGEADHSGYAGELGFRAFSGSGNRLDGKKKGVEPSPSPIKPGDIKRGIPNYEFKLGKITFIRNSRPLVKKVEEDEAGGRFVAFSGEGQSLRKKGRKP
Sequence of UniProt Q14157 (Q14157 whole entry, looked up): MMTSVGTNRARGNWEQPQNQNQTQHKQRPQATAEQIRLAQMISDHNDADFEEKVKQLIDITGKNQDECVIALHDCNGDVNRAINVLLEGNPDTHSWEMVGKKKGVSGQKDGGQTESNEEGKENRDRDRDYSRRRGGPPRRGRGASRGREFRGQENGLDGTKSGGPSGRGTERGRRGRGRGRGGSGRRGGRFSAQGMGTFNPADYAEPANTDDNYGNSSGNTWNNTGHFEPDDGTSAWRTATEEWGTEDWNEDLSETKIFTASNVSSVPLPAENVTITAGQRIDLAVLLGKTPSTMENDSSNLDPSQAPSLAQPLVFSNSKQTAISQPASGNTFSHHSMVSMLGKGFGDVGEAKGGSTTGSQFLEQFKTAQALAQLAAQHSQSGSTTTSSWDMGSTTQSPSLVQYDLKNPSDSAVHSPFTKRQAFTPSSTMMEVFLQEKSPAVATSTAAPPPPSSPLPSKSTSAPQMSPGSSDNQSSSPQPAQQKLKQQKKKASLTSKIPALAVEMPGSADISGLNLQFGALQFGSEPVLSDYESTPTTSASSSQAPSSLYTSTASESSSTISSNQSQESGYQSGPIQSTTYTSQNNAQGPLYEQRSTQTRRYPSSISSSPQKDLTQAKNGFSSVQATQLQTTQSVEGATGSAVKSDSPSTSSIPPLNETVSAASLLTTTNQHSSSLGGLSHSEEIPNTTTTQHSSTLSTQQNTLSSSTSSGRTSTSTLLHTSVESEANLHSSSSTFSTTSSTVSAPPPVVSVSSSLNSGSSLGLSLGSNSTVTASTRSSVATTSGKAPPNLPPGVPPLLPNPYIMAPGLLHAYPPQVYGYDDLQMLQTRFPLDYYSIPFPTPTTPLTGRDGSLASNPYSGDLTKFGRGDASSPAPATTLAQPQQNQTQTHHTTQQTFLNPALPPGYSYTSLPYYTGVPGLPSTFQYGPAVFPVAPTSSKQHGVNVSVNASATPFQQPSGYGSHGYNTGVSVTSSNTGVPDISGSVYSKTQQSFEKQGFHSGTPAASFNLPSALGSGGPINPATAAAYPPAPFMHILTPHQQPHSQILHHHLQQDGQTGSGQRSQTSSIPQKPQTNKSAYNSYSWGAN
Sequence of UniProt Q12888 (Q12888 whole entry, looked up): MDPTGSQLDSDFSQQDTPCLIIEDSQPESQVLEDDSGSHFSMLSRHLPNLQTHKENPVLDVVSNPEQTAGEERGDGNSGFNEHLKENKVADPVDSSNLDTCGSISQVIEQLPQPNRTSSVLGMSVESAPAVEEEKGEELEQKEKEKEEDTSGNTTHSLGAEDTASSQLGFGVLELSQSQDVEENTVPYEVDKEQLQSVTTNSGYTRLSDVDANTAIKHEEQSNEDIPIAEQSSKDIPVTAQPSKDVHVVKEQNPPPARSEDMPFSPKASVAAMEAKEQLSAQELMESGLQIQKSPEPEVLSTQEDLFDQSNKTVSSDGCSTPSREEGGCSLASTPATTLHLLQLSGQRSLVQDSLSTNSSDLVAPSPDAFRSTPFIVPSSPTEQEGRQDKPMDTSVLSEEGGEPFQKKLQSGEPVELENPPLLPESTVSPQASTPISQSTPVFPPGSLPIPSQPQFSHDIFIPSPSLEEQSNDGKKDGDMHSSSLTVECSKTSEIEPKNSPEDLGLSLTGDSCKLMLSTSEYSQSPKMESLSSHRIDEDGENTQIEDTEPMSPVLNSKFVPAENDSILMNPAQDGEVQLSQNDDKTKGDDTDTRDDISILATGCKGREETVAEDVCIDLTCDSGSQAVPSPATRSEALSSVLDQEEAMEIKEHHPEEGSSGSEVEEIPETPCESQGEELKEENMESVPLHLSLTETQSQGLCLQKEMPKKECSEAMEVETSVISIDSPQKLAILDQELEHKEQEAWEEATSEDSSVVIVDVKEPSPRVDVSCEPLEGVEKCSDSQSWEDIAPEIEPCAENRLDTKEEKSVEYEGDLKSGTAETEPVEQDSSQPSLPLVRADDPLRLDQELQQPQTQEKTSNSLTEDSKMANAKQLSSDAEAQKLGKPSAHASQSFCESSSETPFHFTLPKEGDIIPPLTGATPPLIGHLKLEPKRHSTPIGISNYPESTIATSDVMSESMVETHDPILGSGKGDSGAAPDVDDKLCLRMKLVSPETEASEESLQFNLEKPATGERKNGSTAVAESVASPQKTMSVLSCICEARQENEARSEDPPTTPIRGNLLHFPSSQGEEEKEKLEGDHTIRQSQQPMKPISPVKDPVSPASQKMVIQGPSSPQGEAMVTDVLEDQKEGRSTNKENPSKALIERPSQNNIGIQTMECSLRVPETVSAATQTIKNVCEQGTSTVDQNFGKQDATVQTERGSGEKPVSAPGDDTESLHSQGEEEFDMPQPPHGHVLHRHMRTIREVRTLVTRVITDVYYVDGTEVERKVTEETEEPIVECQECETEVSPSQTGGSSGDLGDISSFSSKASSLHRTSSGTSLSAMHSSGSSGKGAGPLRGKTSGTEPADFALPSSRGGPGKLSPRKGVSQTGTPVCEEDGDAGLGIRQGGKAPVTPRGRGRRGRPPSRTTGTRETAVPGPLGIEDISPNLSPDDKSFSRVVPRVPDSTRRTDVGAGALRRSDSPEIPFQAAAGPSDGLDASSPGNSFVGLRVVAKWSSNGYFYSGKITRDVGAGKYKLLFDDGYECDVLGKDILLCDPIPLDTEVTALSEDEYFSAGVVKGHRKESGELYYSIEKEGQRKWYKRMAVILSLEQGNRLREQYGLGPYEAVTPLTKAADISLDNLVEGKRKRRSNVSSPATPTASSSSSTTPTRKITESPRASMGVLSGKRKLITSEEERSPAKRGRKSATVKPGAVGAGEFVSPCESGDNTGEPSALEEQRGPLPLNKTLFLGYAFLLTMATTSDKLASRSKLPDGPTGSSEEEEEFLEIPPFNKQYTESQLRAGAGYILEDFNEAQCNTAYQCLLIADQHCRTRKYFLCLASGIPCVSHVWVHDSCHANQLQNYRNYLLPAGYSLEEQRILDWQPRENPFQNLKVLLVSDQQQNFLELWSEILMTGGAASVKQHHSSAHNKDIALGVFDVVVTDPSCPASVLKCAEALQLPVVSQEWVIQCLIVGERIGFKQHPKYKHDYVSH
Sequence of UniProt Q5BJH2 (Q5BJH2 whole entry, looked up): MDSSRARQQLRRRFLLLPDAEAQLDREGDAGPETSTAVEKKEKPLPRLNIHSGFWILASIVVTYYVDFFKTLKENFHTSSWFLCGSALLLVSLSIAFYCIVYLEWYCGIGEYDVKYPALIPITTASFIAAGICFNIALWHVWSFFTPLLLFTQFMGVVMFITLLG
Sequence of UniProt O95379 (O95379 whole entry, looked up): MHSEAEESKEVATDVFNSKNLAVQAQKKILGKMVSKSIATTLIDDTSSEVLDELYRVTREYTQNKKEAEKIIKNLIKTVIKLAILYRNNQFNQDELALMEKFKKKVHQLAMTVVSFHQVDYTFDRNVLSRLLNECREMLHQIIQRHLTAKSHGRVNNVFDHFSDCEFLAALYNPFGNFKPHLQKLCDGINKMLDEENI
Sequence of UniProt A6NHL2 (A6NHL2 whole entry, looked up): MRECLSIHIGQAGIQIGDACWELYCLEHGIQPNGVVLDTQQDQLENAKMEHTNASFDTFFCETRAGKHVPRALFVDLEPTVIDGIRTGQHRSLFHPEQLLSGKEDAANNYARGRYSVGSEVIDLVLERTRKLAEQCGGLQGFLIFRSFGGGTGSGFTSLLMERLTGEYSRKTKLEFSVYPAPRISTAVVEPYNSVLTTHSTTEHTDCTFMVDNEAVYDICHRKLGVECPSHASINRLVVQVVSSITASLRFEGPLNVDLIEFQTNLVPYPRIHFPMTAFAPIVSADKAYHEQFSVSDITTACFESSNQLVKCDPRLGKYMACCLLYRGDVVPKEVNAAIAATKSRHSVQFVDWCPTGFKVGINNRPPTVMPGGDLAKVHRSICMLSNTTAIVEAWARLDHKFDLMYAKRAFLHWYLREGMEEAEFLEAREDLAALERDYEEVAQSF
Sequence of UniProt Q9NQ34 (Q9NQ34 whole entry, looked up): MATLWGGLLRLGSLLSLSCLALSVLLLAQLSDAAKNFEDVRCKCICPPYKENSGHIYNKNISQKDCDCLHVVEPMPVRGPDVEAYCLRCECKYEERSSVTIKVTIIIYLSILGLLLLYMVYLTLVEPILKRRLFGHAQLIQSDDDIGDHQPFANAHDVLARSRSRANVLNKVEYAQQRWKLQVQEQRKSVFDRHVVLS
Sequence of UniProt A0PJW6 (A0PJW6 whole entry, looked up): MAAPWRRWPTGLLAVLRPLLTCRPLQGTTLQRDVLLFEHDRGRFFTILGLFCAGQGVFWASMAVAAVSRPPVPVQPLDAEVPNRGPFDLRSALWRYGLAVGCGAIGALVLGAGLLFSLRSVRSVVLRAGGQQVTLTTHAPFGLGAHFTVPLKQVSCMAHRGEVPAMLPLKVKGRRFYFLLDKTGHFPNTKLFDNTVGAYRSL
Sequence of UniProt Q8NEZ2 (Q8NEZ2 whole entry, looked up): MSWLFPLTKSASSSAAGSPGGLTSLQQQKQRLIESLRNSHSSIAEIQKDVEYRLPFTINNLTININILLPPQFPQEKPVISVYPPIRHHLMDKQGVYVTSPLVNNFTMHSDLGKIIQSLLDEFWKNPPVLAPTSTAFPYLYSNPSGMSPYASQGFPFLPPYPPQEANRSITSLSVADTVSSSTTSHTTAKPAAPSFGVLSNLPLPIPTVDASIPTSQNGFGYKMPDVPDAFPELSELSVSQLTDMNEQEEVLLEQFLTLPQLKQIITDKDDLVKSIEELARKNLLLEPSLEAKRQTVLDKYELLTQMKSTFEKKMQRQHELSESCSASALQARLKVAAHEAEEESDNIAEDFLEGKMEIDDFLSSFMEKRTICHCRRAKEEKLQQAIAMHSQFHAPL

log2 fold change, inactive:
TMEM223 (UniProt A0PJW6) -0.009
USP25 isoform 3 (UniProt Q9UHP3) -0.027
VPS41 (UniProt P49754) 0.052
WDR47 (UniProt O94967) -0.005
TMEM128 (UniProt Q5BJH2) -0.036
WDR41 (UniProt Q9HAD4) -0.036
TMEM9 (UniProt Q9P0T7) -0.003
VPS51 (UniProt Q9UID3) 0.024
TYW1 (UniProt Q9NV66) 0.044
TUBAL3 (UniProt A6NHL2) -0.044
TOM1L1 (UniProt O75674) -0.047
TPR (UniProt P12270) 0.058
TP53BP1 isoform 2 (UniProt Q12888) 0.056
TRAPPC2L (UniProt Q9UL33) -0.125
U2AF1 isoform 2 (UniProt Q01081) 0
VPS37A (UniProt Q8NEZ2) 0.053
WEE1 (UniProt P30291) 0.037
TNFAIP8 isoform 4 (UniProt O95379) 0
UBAP2L isoform 5 (UniProt Q14157) -0.007
WDR43 (UniProt Q15061) -0.088
UFD1 isoform 1 (UniProt Q92890) 0

log2 fold change, active:
TMEM9B (UniProt Q9NQ34) 0.324
